# Test results reported in PubChem BioAssay AID463173 (ICCB-Longwood Screening Facility, Harvard Medical School, 2010).
# About 4,300 (8.3%) of roughly 52,000 compounds were called active. This is one part of a sample in which actives are shown more often than they occur. Rule as the data show it: active = survival mostly below about 52% (no sharp cut-off); inactive = mostly above about 56%.
# System: DeltatarO mutant
# Test: growth inhibition of S. aureus wild type versus tarO mutant, primary screen, teichoic acid synthesis inhibitors, RN4220, OD600 (AID 463173)
# Settings: OD600, 18 h, hits give low values, screened at 18.75 µg/mL (by protocol)
row,SMILES,survival
1,Cc1ccc(-c2noc(-c3nnn(CC(=O)Nc4cc(Cl)ccc4C)c3N)n2)cc1,80% (inactive)
2,CCc1nnc(SCc2ccc(F)cc2Cl)c2cc3sccc3n12,80% (inactive)
3,Cn1nc(C(=O)N2CCN(c3ccccc3)CC2)c2c1-c1ccccc1SC2,80% (inactive)
4,O=C(CSc1nnc(-c2cccs2)o1)Nc1cccc(C(F)(F)F)c1,47% (active)
5,COC(=O)CSc1nc2sc3c(c2c(=O)n1Cc1ccccc1)CCC(C(C)(C)C)C3 (centres undefined),66% (inactive)
6,CC(=O)c1ccc(NC(=O)C2CCCN(S(=O)(=O)c3ccc4c(c3)CCCN4C(C)=O)C2)cc1 (centres undefined),93% (inactive)
7,COc1cc2ccccc2cc1C(=O)Nc1cccc(-c2nc3ccccc3o2)c1,7% (active)
8,COc1ccc(C(=O)c2oc3ccccc3c2NC(=O)c2cc(=O)c3ccc(C)cc3o2)cc1Cl,44% (active)
9,CCc1ccc(-n2nc(CO)c(C(=O)NCCCCc3ccccc3)n2)cc1,47% (inactive)
10,COc1ccc(CCNC(=S)N(Cc2ccco2)Cc2cc3cc(OC)c(OC)cc3[nH]c2=O)cc1OC,73% (inactive)
11,COc1cc(NC(=O)c2nc3cc(C)c(C)cc3n(C)c2=O)cc(OC)c1OC,94% (inactive)
12,Cc1ccc(CN2C(=O)c3ccccc3Sc3ccc(C(=O)NCc4ccco4)cc32)cc1,81% (inactive)
13,COc1ccc(OC)c(NC(=O)c2cnc(Nc3ccc(C)c(Cl)c3)c3ccccc23)c1,44% (active)
14,CC(=O)OC1COC(N2CCc3ccccc32)C(OC(C)=O)C1OC(C)=O (centres undefined),97% (inactive)
15,Cc1ccc(NC(=O)C2CC(=O)N(c3ccc(OC(C)C)cc3)C2)cc1 (centres undefined),82% (inactive)
16,Cc1ccc(NC(=O)Cn2ccn(Cc3ccc(Cl)cc3)c(=O)c2=O)cc1C,111% (inactive)
17,O=C(Nc1cccc(C(=O)OCc2cc(=O)n3c4c(sc3n2)CCCC4)c1)c1ccccc1,102% (inactive)
18,Cc1ccc(-c2nc(S(=O)(=O)c3ccc(C)cc3)c(SCC(=O)Nc3ccc(F)cc3)o2)cc1,58% (inactive)
19,O=C(c1ccc(Cl)cc1)n1nc(-c2cccnc2)nc1NCc1ccc(F)cc1,43% (active)
20,Cc1ccc2c(=O)cc(C(=O)N(Cc3ccc(N(C)C)cc3)C3CCS(=O)(=O)C3)oc2c1 (centres undefined),115% (inactive)

row,SMILES,survival
1,O=C(NCCn1cc(SCc2ccc(C(F)(F)F)cc2)c2ccccc21)c1cccs1,95% (inactive)
2,CC(C)(O)C1Cc2cc(/C=C/C(=O)O)c(O)cc2O1 (centres undefined),88% (inactive)
3,C=CCn1cc(/C=C(/C#N)C(=O)OCC)c2ccccc21,83% (inactive)
4,CCN(c1ncnc2c1cnn2-c1cc(Cl)ccc1C)C1CCCCC1,73% (inactive)
5,O=C(CSc1ncn(-c2ccccc2)n1)c1ccc(Cl)cc1,74% (inactive)
6,COc1ccc(Cn2nnnc2C(C(C)C)N2CCc3ccccc32)cc1 (centres undefined),82% (inactive)
7,Cc1ccc(S(=O)(=O)c2nc(-c3ccc(F)cc3)oc2N2CCN(c3ccccc3)CC2)cc1,107% (inactive)
8,CCOC(=O)c1ccc(NC(=O)CN(Cc2ccc(C)cc2)S(=O)(=O)c2ccc(C)cc2)cc1,58% (inactive)
9,COc1ccc(S(=O)(=O)Nc2ccc(-c3cn4c(C)csc4n3)cc2)cc1,94% (inactive)
10,Cc1cc(C)c(NC(=O)C2CCN(c3nc4ccccc4[nH]3)CC2)c(C)c1,102% (inactive)
11,CCN1CCN(c2oc(/C=C/c3cc(OC)c(OC)c(OC)c3)nc2C#N)CC1,72% (inactive)
12,CC(=O)N(Cc1cccnc1)c1nc2c(F)cc(F)cc2s1,89% (inactive)
13,COc1ccc(S(=O)(=O)N(Cc2nc(-c3cccc(C)c3)no2)C2CCCCC2)cc1,57% (inactive)
14,O=C(C1CCN(S(=O)(=O)c2cccs2)CC1)N1CCN(c2cccc(Cl)c2)CC1,64% (inactive)
15,Cc1cccc(N2CCN(c3nc4ccccc4c4nc(-c5ccccc5)nn34)CC2)c1C,92% (inactive)
16,CCCCOc1ccc(Cn2c(=O)sc3ccccc32)cc1OC,-3% (active)
17,Cc1ccc(C)c(N2CCN(C(=O)c3ccc4c(c3)N(Cc3ccc(F)cc3)C(=O)c3ccccc3S4=O)CC2)c1 (centres undefined),101% (inactive)
18,CCOC(=O)c1sc2ccccc2c1S(=O)(=O)Nc1ccc(N(C)C)cc1,126% (inactive)
19,CCOc1ccccc1CNC(=O)c1cc2oc3ccccc3c2n1CC,2% (active)
20,CNc1nc(OCC#N)nc(N2CCCCC2)n1,110% (inactive)

row,SMILES,survival
1,CCOc1cc2[nH]c(=O)n(CCCC(=O)N3CCN(c4cccc(Cl)c4)CC3)c(=O)c2cc1OCC,81% (inactive)
2,Cc1cccc(-n2ncc3c(N4CCN(CCO)CC4)ncnc32)c1,83% (inactive)
3,O=C(O)COCC(=O)Nc1ccc2c(c1)CCC2,103% (inactive)
4,Cc1ccc(Cl)cc1N1CCN(C(=O)COCc2cc(-c3ccc4c(c3)OCO4)on2)CC1,95% (inactive)
5,Cc1ccccc1CCNC(=O)c1cc2cc(S(=O)(=O)N3CCCCC3)ccc2n1C,20% (active)
6,COc1ccc(OC)c(-n2c(=O)[nH]c3cc(C(=O)NCCc4ccc(OC)c(OC)c4)ccc3c2=O)c1,76% (inactive)
7,COCCNC(=O)CN1C(=O)COc2ccc(S(=O)(=O)N3CCOCC3)cc21,88% (inactive)
8,Cc1ccc(CNS(=O)(=O)c2ccc(F)c(C(=O)Nc3ccc(C)c(F)c3)c2)cc1,46% (active)
9,O=C(NCc1ccccc1)c1nc(S(=O)(=O)Cc2ccc(F)cc2)ncc1Cl,-6% (active)
10,COC(=O)c1sc(-c2ccccc2)cc1NC(=O)Nc1ccc(F)cc1,21% (active)
11,O=C(CCCn1c(=O)c2ccccc2n(CC(=O)Nc2cccc(Cl)c2)c1=O)NCc1ccc2c(c1)OCO2,76% (inactive)
12,CC(C)c1ccc(NC(=O)CCNS(=O)(=O)c2cccc3nsnc23)cc1,50% (inactive)
13,Cc1c(Cl)cccc1NC(=O)CC(c1cccs1)N1Cc2ccccc2C1=O (centres undefined),32% (active)
14,Cc1ccc(-c2onc(C)c2C)cc1S(=O)(=O)N1c2ccccc2CC1C (centres undefined),79% (inactive)
15,COC(=O)c1ccc(Cn2c(SCc3ccc(F)cc3)nc3ccncc32)cc1,54% (inactive)
16,Cc1ccc(C(=O)c2oc3ccccc3c2NC(=O)COc2ccc(C(C)C)cc2)cc1,73% (inactive)
17,COc1ccc(OC)c(NC(=O)c2c(NCc3sccc3C)sc3c2CCCCC3)c1,78% (inactive)
18,CCCCN(CC)CCNC(=O)Cn1c(=O)c2cccn2c2cccnc21,80% (inactive)
19,COc1ccc(CNC(=O)C(=O)NCC(c2cccs2)S(=O)(=O)c2cccs2)cc1 (centres undefined),89% (inactive)
